Inconclusive results are not listed. Active and inactive are the calls of the source. Rule for the calls, unless noted: active = hit-call score of the fitted dose curve at least 0.9, where 1 is the maximum; inconclusive = response in the unintended direction; inactive = score below 0.9.
Legend:
[1] = target: human RAR-related Orphan Receptor gamma (RORg), RORC (gene 6097) (UniProt P51449); test: ATG_RORg_TRANS: Attagene TRANS-FACTORIAL HepG2 Assay for human RAR-related Orphan Receptor gamma (RORg) (AID 2283011);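 for AC50: potency for induction of reporter transcripts above DMSO so activators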
Method in brief: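 Chimeric RORg-Gal4 transactivation in transfected HepG2; 24 h exposure; RT-PCR/capillary electrophoresis readout of reporter mRNA, DMSO baseline.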

[2] = target: Retinoic acid receptor RXR-alpha (Homo sapiens) (UniProt P19793); test: ATG_RXRa_TRANS: Attagene TRANS-FACTORIAL HepG2 Assay for human Retinoid X Receptor alpha (RXRa) (AID 2283012)
Method in brief: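 Cells (HepG2) carried transiently transfected GAL4-responsive reporter units. Following a 24 h chemical incubation, reporter mRNA induction was read via RT-PCR fragment analysis; DMSO served as negative control and baseline.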

[3] = target: human Thyroid Receptor alpha (THRa1), THRA (gene 7067) (UniProt P10827); test: ATG_THRa1_TRANS: Attagene TRANS-FACTORIAL HepG2 Assay for human Thyroid Receptor alpha (THRa1) (AID 2283014)
Method in brief: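 Measured here is mRNA from a GAL4-UAS reporter in transfected HepG2 cells carrying a Gal4-fused receptor, 24 h post-dose. DMSO served as negative control and baseline.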

[4] = read-out: E-selectin (Homo sapiens) (UniProt P16581); test: BSK_3C_Eselectin: BioMAP Diversity Plus: 3C Assay for Eselectin Biomarker Activity (AID 2283015; active = hit-call score of the fitted dose curve at least 0.9, where 1 is the maximum; inactive = score below 0.9); conditions: primary human endothelial cells (HUVEC); actives raise or lower the signal
Method in brief: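 Endpoint derived by bidirectional fitting against DMSO vehicle; signal is ELISA-detected E-selectin from primary HUVEC at 24 h post-dosing, with parallel SRB staining (0.1% SRB, 560 nm) flagging cytotoxicity.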

[5] = read-out: Interleukin-1 alpha (IL1a), IL1A (gene 3552); test: BSK_BE3C_IL1a: BioMAP Diversity Plus: BE3C Assay for Interleukin-1 alpha (IL1a) Biomarker Activity (AID 2283016; active = hit-call score of the fitted dose curve at least 0.9, where 1 is the maximum; inactive = score below 0.9); conditions: primary human bronchial epithelial cells; actives raise or lower the signal
Method in brief: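 Cultures of primary human bronchial epithelial cells receive test chemical. After 24 h, IL-1a is quantified by ELISA, while parallel wells are fixed in TCA and SRB-stained for total protein. Changes in either direction are fitted relative to DMSO.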

[6] = read-out: Monocyte Chemoattractant Protein-1 (MCP1), CCL2 (gene 6347); test: BSK_3C_MCP1: BioMAP Diversity Plus: 3C Assay for Monocyte Chemoattractant Protein-1 (MCP1) Biomarker Activity (AID 2283017; active = hit-call score of the fitted dose curve at least 0.9, where 1 is the maximum; inactive = score below 0.9); conditions: primary human endothelial cells (HUVEC); actives raise or lower the signal
Method in brief: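 Using human vascular primary endothelium, researchers measured MCP-1 by ELISA 24 h after treatment, with DMSO serving as negative control for bidirectional fitting.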

[7] = read-out: Monocyte Chemoattractant Protein-1 (MCP1), CCL2 (gene 6347); test: BSK_4H_MCP1: BioMAP Diversity Plus: 4H Assay for Monocyte Chemoattractant Protein-1 (MCP1) Biomarker Activity (AID 2283018; active = hit-call score of the fitted dose curve at least 0.9, where 1 is the maximum; inactive = score below 0.9); conditions: primary human endothelial cells (HUVEC); actives raise or lower the signal
Method in brief: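 Readout: MCP-1 ELISA on compound-treated HUVEC, sampled 24 h post-dosing. Baseline and negative control DMSO; bidirectional fit. Overt toxicity checked alongside by sulforhodamine B protein staining at time of biomarker measurement.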

[8] = read-out: Human Leukocyte Antigen - DR isotype (HLADR), HLA-DRA (gene 3122); test: BSK_3C_HLADR: BioMAP Diversity Plus: 3C Assay for Human Leukocyte Antigen - DR isotype (HLADR) Biomarker Activity (AID 2283019; active = hit-call score of the fitted dose curve at least 0.9, where 1 is the maximum; inactive = score below 0.9); conditions: primary human endothelial cells (HUVEC); actives raise or lower the signal
Method in brief: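 Compound added to primary HUVEC cultures, 24 h incubation, then HLA-DR determined by ELISA; endpoint derived by bidirectional fitting relative to DMSO negative control.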

[9] = read-out: Interleukin-8 (IL8), CXCL8 (gene 3576); test: BSK_3C_IL8: BioMAP Diversity Plus: 3C Assay for Interleukin-8 (IL8) Biomarker Activity (AID 2283020; active = hit-call score of the fitted dose curve at least 0.9, where 1 is the maximum; inactive = score below 0.9); conditions: primary human endothelial cells (HUVEC); actives raise or lower the signal
Method in brief: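 Human vascular endothelial cells (umbilical vein) in the 3C system; IL-8 level detected by ELISA at 24 h post-dose, with DMSO as baseline.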

[10] = target: human Vitamin D Receptor (VDR), VDR (gene 7421) (UniProt P11473); test: ATG_VDR_TRANS: Attagene TRANS-FACTORIAL HepG2 Assay for human Vitamin D Receptor (VDR) (AID 2283022)
Method in brief: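 Multiplexed TRANS reporter in HepG2; 24 h treatment; reporter mRNA by RT-PCR plus capillary electrophoresis; upregulation scored relative to DMSO.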

[11] = BSK_3C_SRB: Viability Assessment in the BioMAP Diversity Plus: 3C Assay (AID 2283023; active = hit-call score of the fitted dose curve at least 0.9, where 1 is the maximum; inactive = score below 0.9;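 note: cells read 24 h after compound dosing; fitted both ways against DMSO so a hit may be signal rise or drop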); conditions: primary human endothelial cells (HUVEC)
Method in brief: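 Overt cytotoxicity is gauged in parallel confluent HUVEC cultures by SRB total-protein staining at the time of biomarker measurement, 24 h after dosing. Gain or loss of signal is fitted versus DMSO.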

[12] = read-out: Matrix Metallopeptidase 1 (MMP1), MMP1 (gene 4312); test: BSK_BE3C_MMP1: BioMAP Diversity Plus: BE3C Assay for Matrix Metallopeptidase 1 (MMP1) Biomarker Activity (AID 2283024; active = hit-call score of the fitted dose curve at least 0.9, where 1 is the maximum; inactive = score below 0.9); conditions: primary human bronchial epithelial cells; actives raise or lower the signal
Method in brief: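 Dose cells, wait 24 h, run MMP1 ELISA; cells are human bronchial epithelial primaries. Both increases and decreases relative to DMSO counted.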

[13] = BSK_3C_Vis: BioMAP Diversity Plus: 3C Assay for Morphology Visualization (AID 2283025; active = hit-call score of the fitted dose curve at least 0.9, where 1 is the maximum; inactive = score below 0.9;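 note: light microscopy image of cell morphology used as background control; cells imaged 24 h after dosing; fitted both ways so gain or loss versus DMSO counts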); conditions: primary human endothelial cells (HUVEC)
Method in brief: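 Endothelial cells from human umbilical vein were treated with test chemicals for 24 h and inspected by light microscopy for changes in cell conformation.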

[14] = read-out: Pselectin, SELP (gene 6403); test: BSK_4H_Pselectin: BioMAP Diversity Plus: 4H Assay for Pselectin Biomarker Activity (AID 2283026; active = hit-call score of the fitted dose curve at least 0.9, where 1 is the maximum; inactive = score below 0.9); conditions: primary human endothelial cells (HUVEC); actives raise or lower the signal
Method in brief: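 Human vascular endothelium from umbilical vein; P-selectin measured by ELISA at 24 h post-dose, with cytotoxicity checked by sulforhodamine B total-protein staining in parallel cultures (0.1% SRB after 10% TCA fixation, read at 560 nm).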

[15] = BSK_4H_SRB: Viability Assessment in the BioMAP Diversity Plus: 4H Assay (AID 2283027; active = hit-call score of the fitted dose curve at least 0.9, where 1 is the maximum; inactive = score below 0.9;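 note: cells exposed to compound for 24 h before staining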;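 for AC50: curves fitted both ways versus DMSO so AC50 may be loss or gain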); conditions: primary human endothelial cells (HUVEC)
Method in brief: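 Human umbilical vein endothelial cells were dosed with chemical and, after 24 h, fixed with 10% TCA, stained with 0.1% sulforhodamine B, and read at 560 nm to give total protein as a cytotoxicity measure. Bidirectional fitting relative to DMSO control.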

[16] = BSK_BE3C_SRB: Viability Assessment in the BioMAP Diversity Plus: BE3C Assay (AID 2283028; active = hit-call score of the fitted dose curve at least 0.9, where 1 is the maximum; inactive = score below 0.9;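 note: measured 24 h after chemical dosing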;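 for AC50: fitted both ways so AC50 may mark signal gain or loss versus DMSO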); conditions: primary human bronchial epithelial cells
Method in brief: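 SRB total-protein staining (0.1%, after TCA fixation) of chemically dosed human bronchial epithelial primary cells at 24 h; DMSO serves as the negative control for bidirectional curve fitting.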

[17] = read-out: Thrombomodulin, THBD (gene 7056); test: BSK_3C_Thrombomodulin: BioMAP Diversity Plus: 3C Assay for Thrombomodulin Biomarker Activity (AID 2283029; active = hit-call score of the fitted dose curve at least 0.9, where 1 is the maximum; inactive = score below 0.9); conditions: primary human endothelial cells (HUVEC); actives raise or lower the signal
Method in brief: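 Thrombomodulin ELISA, human primary HUVEC, 24 h post-dose; data fitted in both directions relative to DMSO.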

[18] = read-out: Urokinase-type plasminogen activator receptor (uPAR), PLAUR (gene 5329); test: BSK_4H_uPAR: BioMAP Diversity Plus: 4H Assay for Urokinase-type plasminogen activator receptor (uPAR) Biomarker Activity (AID 2283030; active = hit-call score of the fitted dose curve at least 0.9, where 1 is the maximum; inactive = score below 0.9); conditions: primary human endothelial cells (HUVEC); actives raise or lower the signal
Method in brief: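 Endpoint derived via bidirectional curve fitting against DMSO baseline; readout was ELISA detection of uPAR on umbilical vein endothelial cells at 24 h post-treatment, with SRB-stained parallel cultures assessing cytotoxicity.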

[19] = target: human Retinoid X Receptor beta (RXRb), RXRB (gene 6257) (UniProt P28702); test: ATG_RXRb_TRANS: Attagene TRANS-FACTORIAL HepG2 Assay for human Retinoid X Receptor beta (RXRb) (AID 2283013)
Method in brief: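 Multiplexed TRANS reporter assay in HepG2; 24 h dosing; reporter mRNA by RT-PCR/CE fluorescence; gain-of-signal relative to DMSO.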

Measured: AC50

Sequence of human Retinoid X Receptor beta (RXRb), RXRB (gene 6257) (P28702 whole entry, looked up): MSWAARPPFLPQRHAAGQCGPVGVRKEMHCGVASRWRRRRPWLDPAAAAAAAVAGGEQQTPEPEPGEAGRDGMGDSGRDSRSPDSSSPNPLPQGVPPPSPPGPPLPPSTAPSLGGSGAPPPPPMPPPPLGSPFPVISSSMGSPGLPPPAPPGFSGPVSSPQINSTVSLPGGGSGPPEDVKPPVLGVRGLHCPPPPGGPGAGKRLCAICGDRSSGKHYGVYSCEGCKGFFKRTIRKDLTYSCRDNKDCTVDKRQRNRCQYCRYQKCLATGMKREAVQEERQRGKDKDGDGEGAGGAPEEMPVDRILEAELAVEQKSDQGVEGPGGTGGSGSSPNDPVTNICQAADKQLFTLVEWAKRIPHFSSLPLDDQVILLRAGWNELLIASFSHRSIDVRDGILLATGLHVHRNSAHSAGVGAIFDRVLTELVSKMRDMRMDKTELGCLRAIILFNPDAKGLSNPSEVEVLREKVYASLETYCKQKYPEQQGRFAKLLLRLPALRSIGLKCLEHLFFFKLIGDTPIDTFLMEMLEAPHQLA
Sequence of E-selectin (Homo sapiens) (P16581 whole entry, looked up): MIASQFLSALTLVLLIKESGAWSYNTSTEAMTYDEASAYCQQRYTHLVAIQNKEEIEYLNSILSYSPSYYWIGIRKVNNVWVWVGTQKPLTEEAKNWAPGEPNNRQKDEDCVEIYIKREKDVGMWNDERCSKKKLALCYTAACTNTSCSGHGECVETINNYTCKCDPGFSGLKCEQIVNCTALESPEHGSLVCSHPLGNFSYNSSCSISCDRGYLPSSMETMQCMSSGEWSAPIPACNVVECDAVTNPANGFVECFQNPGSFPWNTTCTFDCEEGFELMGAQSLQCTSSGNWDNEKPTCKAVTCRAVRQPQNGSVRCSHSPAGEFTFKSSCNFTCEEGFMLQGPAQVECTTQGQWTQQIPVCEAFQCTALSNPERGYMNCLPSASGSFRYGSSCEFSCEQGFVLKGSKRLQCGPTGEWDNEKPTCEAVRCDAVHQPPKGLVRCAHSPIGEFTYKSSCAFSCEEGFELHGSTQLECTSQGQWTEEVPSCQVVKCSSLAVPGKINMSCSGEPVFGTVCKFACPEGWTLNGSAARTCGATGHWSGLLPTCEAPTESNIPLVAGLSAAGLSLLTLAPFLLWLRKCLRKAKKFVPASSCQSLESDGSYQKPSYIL
Sequence of human Thyroid Receptor alpha (THRa1), THRA (gene 7067) (P10827 whole entry, looked up, the tested form may be a part): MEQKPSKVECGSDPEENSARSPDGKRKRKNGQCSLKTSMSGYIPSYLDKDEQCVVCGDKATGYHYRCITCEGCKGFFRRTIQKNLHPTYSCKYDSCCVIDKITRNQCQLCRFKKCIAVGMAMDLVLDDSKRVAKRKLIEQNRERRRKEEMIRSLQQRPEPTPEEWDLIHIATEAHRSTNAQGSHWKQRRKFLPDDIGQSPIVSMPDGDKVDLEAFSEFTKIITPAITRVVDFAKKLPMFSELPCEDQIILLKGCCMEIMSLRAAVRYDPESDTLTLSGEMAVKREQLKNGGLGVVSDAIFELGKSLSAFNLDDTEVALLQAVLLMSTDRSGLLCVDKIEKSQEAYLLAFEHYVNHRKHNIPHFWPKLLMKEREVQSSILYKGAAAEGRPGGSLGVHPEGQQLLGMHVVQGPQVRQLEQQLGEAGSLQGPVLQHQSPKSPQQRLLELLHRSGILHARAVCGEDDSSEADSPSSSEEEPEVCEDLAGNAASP
Sequence of human RAR-related Orphan Receptor gamma (RORg), RORC (gene 6097) (P51449 whole entry, looked up, the tested form may be a part): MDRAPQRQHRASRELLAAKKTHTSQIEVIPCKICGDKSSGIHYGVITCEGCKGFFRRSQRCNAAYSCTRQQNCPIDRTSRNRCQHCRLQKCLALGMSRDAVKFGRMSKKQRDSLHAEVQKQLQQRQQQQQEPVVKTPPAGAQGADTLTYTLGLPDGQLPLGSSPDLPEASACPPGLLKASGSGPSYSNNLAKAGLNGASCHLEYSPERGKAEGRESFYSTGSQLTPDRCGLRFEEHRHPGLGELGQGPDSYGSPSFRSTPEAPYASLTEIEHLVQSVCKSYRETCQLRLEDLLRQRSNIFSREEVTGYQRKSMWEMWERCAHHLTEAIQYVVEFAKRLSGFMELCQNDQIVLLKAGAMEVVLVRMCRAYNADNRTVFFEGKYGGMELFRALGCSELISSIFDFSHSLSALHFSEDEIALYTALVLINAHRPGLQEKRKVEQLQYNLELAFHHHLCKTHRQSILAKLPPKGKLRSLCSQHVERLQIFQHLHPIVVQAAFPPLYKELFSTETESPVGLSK
Sequence of human Vitamin D Receptor (VDR), VDR (gene 7421) (P11473 whole entry, looked up): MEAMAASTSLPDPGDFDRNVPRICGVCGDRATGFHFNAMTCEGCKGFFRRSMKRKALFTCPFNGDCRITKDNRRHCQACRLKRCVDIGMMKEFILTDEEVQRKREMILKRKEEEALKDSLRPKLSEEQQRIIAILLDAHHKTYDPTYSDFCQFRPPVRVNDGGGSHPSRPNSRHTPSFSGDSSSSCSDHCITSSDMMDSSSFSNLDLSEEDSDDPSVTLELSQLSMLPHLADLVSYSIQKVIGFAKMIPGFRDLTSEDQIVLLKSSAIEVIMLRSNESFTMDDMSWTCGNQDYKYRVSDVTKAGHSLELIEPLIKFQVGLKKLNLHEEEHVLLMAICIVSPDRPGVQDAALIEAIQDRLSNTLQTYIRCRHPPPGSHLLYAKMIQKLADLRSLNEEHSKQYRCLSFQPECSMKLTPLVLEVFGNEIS
Sequence of Retinoic acid receptor RXR-alpha (Homo sapiens) (P19793 whole entry, looked up, the tested form may be a part): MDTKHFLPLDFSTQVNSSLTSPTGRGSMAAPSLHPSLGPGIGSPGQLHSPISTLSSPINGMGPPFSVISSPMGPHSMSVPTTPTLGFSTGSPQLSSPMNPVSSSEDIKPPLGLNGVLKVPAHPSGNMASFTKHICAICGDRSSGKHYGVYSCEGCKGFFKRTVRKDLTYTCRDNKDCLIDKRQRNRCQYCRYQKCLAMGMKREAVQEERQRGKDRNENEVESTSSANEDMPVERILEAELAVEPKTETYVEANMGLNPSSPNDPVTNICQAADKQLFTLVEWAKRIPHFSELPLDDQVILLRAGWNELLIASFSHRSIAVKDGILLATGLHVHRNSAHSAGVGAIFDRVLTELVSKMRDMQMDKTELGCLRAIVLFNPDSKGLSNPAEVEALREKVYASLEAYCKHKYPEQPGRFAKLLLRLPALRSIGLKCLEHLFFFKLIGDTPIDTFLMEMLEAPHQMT

CCC(C)c1cc([N+](=O)[O-])cc([N+](=O)[O-])c1OC(=O)OC(C)C (centres undefined)
active: [2] 32.6 µM | [4] 17.9 µM | [5] 25.4 µM | [6] 29.5 µM | [7] 5.06 µM | [8] 9.38 µM | [9] 34.1 µM | [11] 14.1 µM | [12] 35.1 µM | [13] 12 µM | [14] 9.75 µM | [15] 13.9 µM | [16] 29.4 µM | [17] 20 µM | [18] 13 µM
inactive: [1] | [3] | [10]

Cc1ccc(N)c(S(=O)(=O)O)c1
inactive: [1] | [2] | [10]

c1ccc(Oc2ccccc2)cc1
inactive: [1] | [2] | [5] | [10] | [12] | [16] | [17] | [18]
active: [19] 114 µM | [4] 35.9 µM | [6] 30.3 µM | [7] 32.9 µM | [8] 32.8 µM | [9] 20 µM | [13] 37.8 µM | [14] 30.8 µM | [15] 31.3 µM

COc1ccc(OC)c(N=Nc2c(O)ccc3ccccc23)c1
inactive: [1] | [2] | [19] | [3] | [4] | [7] | [9] | [12] | [15] | [18]
active: [5] 2.11 µM | [6] 20 µM | [8] 10.9 µM | [13] 13 µM | [14] 5.42 µM | [16] 5.55 µM | [17] 9.48 µM

CCCCOCC
inactive: [1] | [2] | [19] | [10]

CCCN(CCC)S(=O)(=O)c1ccc(C(=O)O)cc1
inactive: [1] | [2] | [10]

Nc1ccc2c(O)cc(S(=O)(=O)O)cc2c1
inactive: [1] | [19]

C=CCOC(=O)CCCCCC
inactive: [1] | [2] | [19] | [10]

ON=C1CCCCC1
inactive: [1] | [2] | [19] | [10]

O=C(CS)OCCOC(=O)CS
inactive: [2] | [19] | [10]
active: [1] 67 µM

C=C1C[C@]23C[C@@]1(O)CC[C@H]2[C@@]12C=C[C@H](O)[C@@](C)(C(=O)O1)[C@H]2[C@@H]3C(=O)O
inactive: [1] | [2] | [19] | [3] | [10]

CCOC(=O)c1ccc(N)cc1
inactive: [1] | [2] | [3] | [10]

CC(C)(C)C1=CC(=O)C(C(C)(C)C)=CC1=O
active: [1] 72 µM | [19] 13.7 µM
inactive: [2] | [3] | [10]

CCCCCCCC(=O)OCCCCCC
inactive: [1] | [2] | [19] | [10]

O=C(O)c1cc(C(=O)O)cc([N+](=O)[O-])c1
inactive: [1] | [2] | [19] | [3] | [10]
